Assay results published in PubChem BioAssay AID686979 (National Center for Advancing Translational Sciences (NCATS), 2013).
The whole screen tested about 420,000 compounds, of which about 50,000 (12%) were called active. Another 26% or so got no clear call; they are omitted. Calls follow the shape of the dose curve; as a rule, active = well fitted inhibition curve with a large enough effect; inconclusive = small, poorly fitted or top-dose-only effect; inactive = flat fitted curve, though single readings scatter. What follows is part of a selection rich in actives, with near analogues and random picks from the rest. Entries that show only a call come without a potency. Where a SMILES comes first, the peptide text is derived from it. The star is where a group is joined. Bz = O=C(c1ccccc1)*

Assay: qHTS for Inhibitors of human tyrosyl-DNA phosphodiesterase 1 (TDP1): qHTS in cells in presence of CPT; also: nearly all actives have a fitted effect of over 55% in size
Conditions: chicken DT40 Tdp1-/-;hTDP1 cells + 20 nM CPT, ATP luminescence, 48 h; series mostly up to 46.2 µM
In short: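 Chicken DT40 Tdp1-/- cells complemented with human TDP1, 400 cells/well, exposed to compounds plus 20 nM camptothecin for at least 48 h at 37 C; viability read as ATP content by CellTiter-Glo luminescence.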
Potency is read from the fitted curve at half-maximal effect.

SMILES | Potency
O=C(CCc1nnc2ccc(NCCCN3CCCC3=O)nn12)NCc1ccccc1Cl | inactive
Cc1cc(C)cc(NC(=O)Cn2cnc3c(nnn3Cc3ccc(F)cc3)c2=O)c1 | inactive
Cc1c(CN2CCCC(C(=O)c3cccc(Cl)c3)C2)c(=O)n(-c2ccccc2)n1C (centres undefined) | inactive
Cc1cc(C)nc(-n2nc(C)cc2NC(=O)c2ccc(F)cc2F)n1 | 4.11 µM (active)
CCOC(=O)N1CCN(C(=O)c2ccccc2N(Cc2ccccc2)S(=O)(=O)c2ccc(OC)cc2)CC1 | 2.91 µM (active)
Cc1nc([N+](=O)[O-])nn1C12CC3CC(CC(Br)(C3)C1)C2 | 23.1 µM (active)
CCCSc1nc2[nH]ncc2c(=O)[nH]1 | inactive
CN(C(=O)COC(=O)c1ccc(Br)o1)c1c(N)n(Cc2ccccc2)c(=O)[nH]c1=O | inactive
Cc1cc(C)n(CCNC(=O)CC2C(=O)NCCN2Cc2ccc(C)o2)n1 (centres undefined) | inactive
CNC(=O)C1CCN(S(=O)(=O)c2c(C)noc2/C=C/c2cccc(C)c2)CC1 | inactive
CC(NC(=O)COc1ccc(-c2ccccc2)cc1)C1CCCO1 (centres undefined) | 20.6 µM (active)
CCc1nn(CC(=O)N2CCN(CC)CC2)c(=O)c2cccn12 | inactive
Cc1ccccc1NC(=O)Cc1nc(COC(=O)CNC(=O)c2ccc(Cl)cc2Cl)cs1 | inactive
COc1ccc(CCNC(=O)CN(C)S(=O)(=O)c2ccc3nc(C)sc3c2)cc1OC | inactive
Cc1nc(Nc2ccccc2C)c2cnn(C)c2n1 | inactive
CCOCCCNC(=O)C(NC(=O)CNC(=O)c1ccccc1)c1ccc(OC)cc1 (centres undefined) | inactive
COc1ccc(-c2nc(Cn3c(=O)cc(C)c4c(C)nn(-c5ccccc5)c43)c(C)o2)cc1OC | inactive
COc1cccc(CN(C)CC(=O)Nc2sc3c(c2C#N)CCC3)c1 | inactive
CC(=O)N(Cc1cc(=O)[nH]c2ccccc12)c1ccc(C)cc1C | inactive
CCC1(CC)Cc2ccccc2-c2nc3ccccc3c(=O)n21 | 18.4 µM (active)
COc1cccc(N2CC(NS(=O)(=O)c3cccs3)CC2=O)c1 (centres undefined) | inactive
CC(C)OC(=O)CN1C(=O)C(=O)c2ccccc21 | 13 µM (active)
CC(C)(C(=O)NO)c1ccccc1 | inactive
COCc1cc(=O)oc2cc(NS(=O)(=O)c3ccc(C)cc3)ccc12 | inactive
CC(=O)C[C@@H]1OC[C@H](C)N1S(=O)(=O)c1ccc(C)cc1 | inactive
c1ccc(Cc2cc[n+](Cc3ccccc3)cc2)cc1 | 23.1 µM (active)

SMILES | Potency
COc1ccc(CNc2nc3c(c(=O)[nH]c(=O)n3C)n2Cc2ccccc2)cc1 | inactive
Cn1c(=S)sc2ccc3ccccc3c21 | inactive
Cc1nn(-c2ccc(N3CCCCC3)nn2)c(C)c1CCC(=O)NCc1ccccc1F | inactive
C=C(C)c1cccc(C(C)(C)NC(=O)NCCN(CC)CC)c1 | inactive
O=C(Nc1ccccc1)Nc1nc2ccccc2s1 | inactive
Cc1ccc(C(=O)Oc2coc(CSc3nnc(NC(=O)c4cccs4)s3)cc2=O)cc1C | inactive
O=C(Nc1cccnc1)c1cc(Cl)ccc1Cl | inactive
O=C(COc1ccc(Br)cc1)OCC(=O)c1ccc[nH]1 | inactive
C=CCC[C@@H](Cc1ccc(F)cc1)C(=O)OC[C@@H](C)NC(=O)[C@H](CC=C)CC(=O)N(CCO)Cc1ccccc1 | 13 µM (active)
Cc1ccc(NC(=O)CSc2nc3c(c(=O)[nH]2)CN(Cc2ccc4c(c2)OCO4)CC3)cc1C | inactive
COc1ccc(Cn2c(=O)oc3ccccc32)cc1 | inactive
C=CCc1ccccc1OCC(O)CN1CCN(CCO)CC1 (centres undefined) | inactive
Cc1ccc(S(=O)(=O)N(C)c2ccc(OCC(=O)OCc3ccc(C#N)cc3)cc2)cc1 | inactive
CCc1ccccc1NC(=O)CN(C)S(=O)(=O)c1ccc2c(c1)c(=O)n(C)c(=O)n2C | inactive
CCCNC(=O)C1CC(=O)N(c2ccc(OCc3ccccc3)cc2)C1 (centres undefined) | inactive
CCOc1cc(/C=N/O)ccc1OCc1ccccc1F | inactive
COc1ccc(C)cc1S(=O)(=O)N1CCN(S(=O)(=O)c2cc(C(=O)O)ccc2C)CC1 | inactive
O=C(Nc1ccc2c(c1)[C@@H]1C[C@@H](CC(=O)N3CCCCC3)O[C@@H](CO)[C@@H]1O2)NC1CCCCC1 | inactive
O=C(NCc1ccc2c(c1)OCO2)c1c(-c2ccsc2)sc2ccccc12 | 14.6 µM (active)
O=C(CNC(=O)c1ccccc1F)OCC(=O)c1c[nH]c2ccccc12 | inactive
CCCNC(=O)C1(C)CCN(C(=O)c2cc(F)ccc2C)C1 (centres undefined) | inactive
COc1ccc(NC(=O)CC(NC(C)c2ccccc2)C(=O)O)cc1 (centres undefined) | inactive
COc1ccc(CN2[C@@H](CC(=O)O)c3cc(F)ccc3S2(=O)=O)cc1 | inactive
COC(=O)c1c(NC(=O)COc2ccc(Cl)cc2Cl)sc2c1CC(C)(C)NC2(C)C | 7.31 µM (active)
O=C(COc1ccc(Cl)cc1)Nc1ccc2oc(=O)ccc2c1 | inactive
NC(CSC1(c2ccccc2)c2ccccc2-c2ccccc21)C(=O)O (centres undefined) | inactive

SMILES | Potency
COc1ccc(-c2cc(C(=O)N(C)Cc3ccc(OC)c(OC)c3OC)c3ccccc3n2)cc1OC | 16.4 µM (active)
CN(CCC#N)c1ccc(C=O)cc1 | inactive
O=C(NCCOc1ccccc1)c1ccccc1 | inactive
COc1ccc(S(=O)(=O)N2CCC(C(=O)NCCC(=O)NCCc3cccc(F)c3)CC2)cc1 | inactive
Cc1ccc(-c2nn(CC(C)(C)C)c3ncnc(N)c23)cc1 | 6.68 µM (active)
CCn1ccnc1C[C@@H]1COc2ccccc2O1 | inactive
CC(=O)c1nn(-c2ccc(OC(F)(F)F)cc2)nc1Nc1ccccc1 | inactive
CCc1cccc(NC(=O)C2CCCN(S(=O)(=O)c3ccc4[nH]c(=O)ccc4c3)C2)c1 (centres undefined) | inactive
Cc1ccc2nc(NC(=O)C3CCN(S(=O)(=O)c4ccc5c(c4)oc(=O)n5C)CC3)sc2c1 | 5.8 µM (active)
Cc1c(NC(=O)C(C)OC(=O)c2cc3c4ccccc4n(C)c3s2)c(=O)n(-c2ccccc2)n1C (centres undefined) | inactive
CC1=C(C(=O)OCc2ccc(C)cc2)C(c2c(Cl)cccc2Cl)CC(=O)N1 (centres undefined) | inactive
O=C(NC(Cc1ccccc1)C(=O)N1CCCC1C(=O)O)c1ccccc1 (stereo not drawn) (Bz-Phe-Pro-OH; configuration not given here) | inactive
CCOC(=O)CC(=O)CSc1nc(-c2ccccc2)cc(-c2ccc(Cl)cc2)c1C#N | inactive
CCC(C)N(C(=O)Cn1nc(C)c([N+](=O)[O-])c1C)C1CCS(=O)(=O)C1 (centres undefined) | inactive
CN1CCN(c2ccc(S(=O)(=O)N3CCCCC3)cc2NC(=O)Cc2ccccc2F)CC1 | inactive
COc1ccc(CN2CCN(Cc3ccc(OC)c(OC)c3OC)CC2)cc1 | inactive
CN1CCN(C(=O)/C(=C\c2ccc3c(c2)OCO3)NC(=O)c2cccs2)CC1 | inactive
Cc1ccc(O)c(NC(=O)CCS(=O)(=O)c2nc(-c3ccc4c(c3)OCO4)cc(C(F)(F)F)n2)c1 | 8.2 µM (active)
CC1CCCN(C(=O)Cn2c(=O)oc3cc(S(=O)(=O)N4CCCCC4C)ccc32)C1 (centres undefined) | inactive
O=C(CCc1ccccc1)NNC(=O)COc1ccc(Cl)cc1 | inactive
O=C(O)c1ccccc1C(=O)Nc1nc(-c2ccccc2)cs1 | inactive
Cc1cc(Br)cn2c(Cc3ccccc3C(F)(F)F)c(C3CCCCC3)nc12 | inactive
C=CCSc1nnc(NC(=O)c2ccc(NC(C)=O)cc2)s1 | inactive
CCc1ccccc1N1C(=O)C2C3CC(=O)C(c4ccccc43)C2C1=O (centres undefined) | inactive
Cc1ccc(C)c(OCC(=O)N2CCN(C(=O)c3ccco3)CC2)c1 | inactive
CCCC(CNC(=O)COC(=O)C1=NNC(=O)CC1)c1ccc(Cl)cc1Cl (centres undefined) | inactive

SMILES | Potency
CCCNC(=O)c1cc(C2CCCN(C(=O)c3ccc4c(c3)CCO4)C2)on1 (centres undefined) | inactive
O=C(NCCS(=O)(=O)NCc1ccc(F)cc1)c1ccccc1 | inactive
Cc1nc2ccc(NC(=O)C3CCCCC3)cc2s1 | inactive
CC(C)n1c(SCC(=O)Nc2ccccc2N2CCCCC2)nc2c1c(=O)n(C)c(=O)n2C | 29.1 µM (active)
O=C(O)c1cnn2c(C(F)(F)F)cc(-c3ccccc3)nc12 | inactive
CCOC(=O)[C@H]1[C@H]2COc3ccc(OC)cc3[C@@H]2N2C(=O)c3ccc(F)cc3NC(=O)[C@@]12C | inactive
CCCC(=O)Nc1cccc(NC(=S)NC(=O)C(C)Oc2ccc(Cl)cc2Cl)c1 (centres undefined) | inactive
CC1(C(=O)NS(=O)(=O)c2cccc(F)c2)CCN1C(=O)Cc1ccc(Cl)cc1Cl (centres undefined) | inactive
Cc1ccccc1C(=O)N1CCC(C(=O)Nc2ccc(S(=O)(=O)N(C)C(C)C)cc2)CC1 | 14.6 µM (active)
Cc1cc(-n2cnc(-c3cn(C)nc3C)n2)no1 | inactive
Cc1ccc2c(c1)N(C(=O)CCC(=O)NCc1ccccc1F)CC(C)O2 (centres undefined) | inactive
COc1ccc(NC(=O)CCCNC(=O)Cn2cnc3sc4c(c3c2=O)CCCC4)cc1OC | inactive
COCCn1c(SC(C)C(=O)NC2CC2)nnc1-c1cccc(C)c1 (centres undefined) | inactive
O=S1(=O)CC(N2CCN(CCO)CC2)CN1Cc1cn(Cc2cccc(Cl)c2)nn1 (centres undefined) | inactive
CCOC(=O)C1CCN(c2ncnc3c2c(-c2ccccc2)cn3-c2ccc(C)cc2)CC1 | 20.6 µM (active)
CCOc1ccc(/C(O)=C2/C(=O)C(=O)N(Cc3cccnc3)C2c2ccc(N(C)C)cc2)c(C)c1 (centres undefined) | inactive
CCOc1cc(C2C(C(=O)c3ccco3)=C(O)C(=O)N2Cc2ccccc2)ccc1O (centres undefined) | inactive
CCOC(=O)c1ccccc1N1C(=O)C2Sc3[nH]c(=O)sc3C(/C=C/c3ccccc3)C2C1=O (centres undefined) | 18.4 µM (active)
C=CC[C@@H](CC(=O)NCCO)C(=O)N[C@H](C)COC(=O)[C@@H](CC=C)CC(=O)OC(C)(C)C | inactive
O=[N+]([O-])c1cc(S(=O)(=O)CCCN2CCOCC2)ccc1F | 20.6 µM (active)
CCCCN(C(=O)C1=NN(c2cc(C)ccc2C)C(=O)CC1)c1c(N)n(CCC)c(=O)[nH]c1=O | inactive
COc1cc2c(cc1OC)C(/C=C/c1ccco1)=NCC2 | 23.1 µM (active)
Cn1c(=O)c(CCc2ccccc2)nc2cnc(Nc3ccccc3)nc21 | inactive
O=C(O)Cc1sc(-c2ccccc2)nc1-c1cccs1 | inactive
Cc1cc(C)cc(OCC(=O)NNC(=O)CCN2C(=O)c3ccccc3C2=O)c1 | inactive
O=S(=O)(NC1CC1)c1ccc(Cl)cc1 | inactive
